Bioassay records deposited in PubChem by National Center for Advancing Translational Sciences (NCATS).
TR SRC2 fluor cs – alters Texas Red total fluorescence, flagging assay interference. 280,000 tested, 0.29% active. Potency, µM (highest dose often 106 µM), for the others: at the top dose fluorescence change, negative = quenching. TRb/SRC2 Texas Red total fluorescence interference; active means well fitted curve in either direction with a large enough effect; inconclusive means small, poorly fitted or top-dose-only effect
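Flags fluorescent or light-absorbing compounds by total fluorescence, S + 2P, at 555 nm excitation and 632 nm emission. Mixture: 20 nM Texas Red SRC2 peptide, 0.6 uM human TRb LBD, 1 uM T3, 5% DMSO; compound exposure 5 h at ambient temperature.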
GoLoco inh red – RGS12 GoLoco-Gai1 interaction inhibition | 230,000 tested, 0.44% active | P63096 | AID 880 | Gai1:RGS12 GoLoco peptide FP, rhodamine, 10 min | Potency, µM (highest dose often 61.6 µM), without a hit: top-dose activity, negative = inhibition, actives largely listed as inhibitors; active means well fitted inhibition curve with a large enough effect, not every such curve was filed as active; inactive means no such curve, though single readings can be large or run the other way; further: nearly all actives have a fitted effect of over 30% in size
Tau fluor cs – counter-screen for tau fibril formation inhibitors; tau K18 P301L Alexa594 fluorescence, heparin fibrillization; Potency, µM (highest dose often 57.7 µM), for inactives: at the highest dose activity change, negative = decrease; 280,000 tested, 0.93% active; further: nearly all actives have a fitted effect of over 55% in size
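Human K18 P301L tau (15 uM unlabeled plus 0.24 uM Alexa 594-labeled, final) in 100 mM sodium acetate pH 7 was mixed with compound and 20 uM heparin and incubated 6 hr at 37 C.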
Tau fibril ThT – blocks human tau fibril formation measured by thioflavin T. P10636. recombinant tau K18 P301L, heparin-induced fibrillization, ThT fluorescence. Potency, µM (series often up to 57.4 µM), without a hit: top-dose activity, negative = inhibition, usual class: inhibitors. 270,000 tested, 2.1% active; further: nearly all actives have a fitted effect of over 55% in size
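ThT emission at 510 nm, taken 1 hr after adding 30 uM dye, quantifies aggregates formed when 20 uM heparin acts on human tau K18 P301L for 6 hr at 37 C.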
Tau FP inhib – inhibitors of human tau fibril formation. P10636. AID 1468. K18 P301L tau heparin fibrillization, Alexa594 FP, 6 h. Potency, µM (top dose mostly 57.7 µM), for the others: at the highest dose activity, negative = inhibition, actives largely listed as inhibitors. 280,000 tested, 0.39% active; further: nearly all actives have a fitted effect of over 55% in size
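Recombinant K18 P301L […], labeled with Alexa 594 at 0.24 uM over 15 uM unlabeled; heparin inducer 20 uM final; 37 C, 6 hr; FP endpoint.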
TRb-SRC2 inh – disrupts binding of human TR beta to SRC2. AID 1469. Potency, µM (doses to about 106 µM), inactives show at the highest dose activity change, negative = inhibition, usual class: inhibitors. TRbeta-SRC2 peptide binding, fluorescence polarization; receptor liganded with 1 µM T3. 280,000 tested, 0.065% active;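 further: plate controls were bound peptide for no effect and peptide without receptor for full effect; nearly all actives have a fitted effect of over 50% in size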
Target sequence (P10828 whole entry, looked up): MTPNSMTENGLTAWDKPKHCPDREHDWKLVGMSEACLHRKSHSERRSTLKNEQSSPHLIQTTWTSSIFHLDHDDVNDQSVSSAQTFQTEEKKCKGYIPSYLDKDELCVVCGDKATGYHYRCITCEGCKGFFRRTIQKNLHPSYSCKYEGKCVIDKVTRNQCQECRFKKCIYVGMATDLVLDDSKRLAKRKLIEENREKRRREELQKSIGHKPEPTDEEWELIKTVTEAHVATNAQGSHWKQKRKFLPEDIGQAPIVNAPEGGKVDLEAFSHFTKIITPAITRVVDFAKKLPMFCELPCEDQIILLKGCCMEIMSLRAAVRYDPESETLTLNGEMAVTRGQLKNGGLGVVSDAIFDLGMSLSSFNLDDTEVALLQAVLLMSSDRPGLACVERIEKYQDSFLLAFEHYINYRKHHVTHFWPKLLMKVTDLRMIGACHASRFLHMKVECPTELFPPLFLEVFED
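A fluorescence polarization screen tested compounds at multiple concentrations against complex formation between 0.6 uM TRb ligand-binding domain and 20 nM Texas Red SRC2 peptide, with 1 uM T3 present; readout after 5 hr.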
An asterisk follows results filed as active; ? = inconclusive; / = no result shown; [ ] = another dose, or the depositor's remark. An excerpt weighted towards active compounds, which were near 3.2% of everything screened. Unless noted, the call rests on the fitted dose curve; in most records, active means well fitted curve in the direction sought with a large enough effect; inconclusive means small, poorly fitted or top-dose-only effect, or another doubt; inactive means no such curve, though single readings can be large; an effect the other way counts as inactive or inconclusive. Unless noted, on the % scale 0 is the no-effect control and ±100 the full control effect; potency means the concentration at half of the fitted maximal effect.

SMILES	TR SRC2 fluor cs	GoLoco inh red	Tau fluor cs	Tau fibril ThT	Tau FP inhib	TRb-SRC2 inh
CN(C(=O)Cc1ccccc1OC(=O)c1ccccc1)c1ccccc1I	-2%	/	/	/	/	2%
CCOc1ccc(NC(=S)NCc2ccc3[nH]c(C)cc3c2)cc1	-1%	1%	20µM*[quencher]	?	?	-1%
O=C(Cn1c(=O)n(Cc2ccc3c(c2)OCO3)c(=O)c2ccccc21)Nc1cccc(Cl)c1	1%	/	?	?	28µM*	8%
Cc1cccnc1Nc1nc(-c2ccc(O)c(O)c2)cs1	-9%	30%	13µM*[quencher]	7.9µM*	-2%	1%
CN1CCN(c2ncc3nc(-c4ccccc4)c(=O)n(C)c3n2)CC1	/	0%	/	/	/	/
COc1cccc(Cn2c(=O)cnc3cnc(N(C)C)nc32)c1	/	-1%	/	/	/	/
N=c1c(-c2nc3ccccc3[nH]2)cc(C(=O)c2ccco2)nn1-c1ccccc1	-1%	0%	?	16µM*	10%	5%
O=C(NCc1ccccc1Cl)C1CCN(C(=O)N2CCOc3ccccc32)CC1	-11%	/	-6%	0%	-9%	-3%
CCOc1ccc(NC(=O)Nc2ccc3c(c2)N(C)C(=O)CS3)cc1	7%	27%	?	-11%	12%	-13%
NCCSS(=O)(=O)CCN	/	-16%[14.2 µM]	/	/	/	/
O=[N+]([O-])c1ccc2nc(-c3ccc(Cl)cc3)[nH]c2c1	1%	2%	?	?	8%	-6%
O=[N+]([O-])c1ccc2c(c1)Cc1ccccc1-2	-6%[201 µM]	/	/	/	/	5%[201 µM]
COc1cc(Br)cc(C=Nc2cccc(C(F)(F)F)c2)c1O	-2%	6%	-4%	14µM*	-1%	2%
O=[N+]([O-])c1cc(S(=O)(=O)N2CCCC2)ccc1N/N=C/c1cccs1	2%	12%	-20%	-15%	5%	9%
COc1ccc(-c2cc(=O)[nH][nH]2)cc1	-5%	8%	-27%	2.2µM*	?	?
Oc1c(/C=C/C=C/C=Nc2ccccc2)sc(=S)n1Cc1ccccc1	5%	-97%	?	1.8µM*	?	11%
O=C1Nc2cc3c(cc2C1=O)sc1ccccc13	-10%	-8%	?	1.1µM*	6%	-1%
Cc1ccsc1/C=C/C1=Cc2c(sc(NC(=O)CSc3n[nH]c(N)n3)c2C#N)C(C)(C)C1	-5%	236%	?	16µM*	-13%	24%
